Measured values published in PubChem BioAssay (NCI).
Compounds without any hit were thinned out: in the full panel of roughly 79,000, 15% have a hit. Cut-off read from the data, not from the text of the source: active = growth inhibition above about 70%; inactive = the rest.

Key:
[1] = NCI Yeast Anticancer Drug Screen. Data for the rad50 strain (AID 155);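 note: 0% = growth of vehicle-only cultures of the same strain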; conditions: S. cerevisiae rad50 strain growth inhibition; at 50.0 µM; stronger effect = higher value
Procedure, shortened: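 Cells are treated with compound, grown, and their growth is then scored against vehicle-only cultures of the same repair-deficient yeast strain.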

[2] = NCI Yeast Anticancer Drug Screen. Data for the mec2-1 strain (AID 157); conditions: S. cerevisiae mec2-1 strain, at 50.0 µM, stronger effect = higher value
Procedure, shortened: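 Cells of the genetically defined mec2-1 yeast strain are incubated with test compound. Inhibition of growth is calculated against vehicle-treated controls.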

[3] = NCI Yeast Anticancer Drug Screen. Data for the sgs1 mgt1 strain (AID 161);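 note: 0% = growth of cultures given vehicle only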; conditions: S. cerevisiae sgs1 mgt1 strain, at 50.0 µM, stronger effect = higher value
Procedure, shortened: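 Genetically altered yeast, compound exposure, growth inhibition relative to vehicle.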

[4] = NCI Yeast Anticancer Drug Screen. Data for the cln2 rad14 strain (AID 165);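 note: 0% = growth equal to vehicle treated cultures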; conditions: S. cerevisiae cln2 rad14 strain, at 50.0 µM, stronger effect = higher value
Procedure, shortened: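 The screen exposed genetically defined yeast (cln2 rad14) to test compounds and scored growth inhibition relative to vehicle-treated controls.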

[5] = NCI Yeast Anticancer Drug Screen. Data for the bub3 strain (AID 167); conditions: S. cerevisiae bub3 mutant strain, at 50.0 µM, stronger effect = higher value
Procedure, shortened: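 Part of a panel of yeast mutants defective in DNA damage repair or cell cycle regulation. Each strain is grown with compound, and inhibition is calculated relative to solvent-treated cultures.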

[6] = NCI Yeast Anticancer Drug Screen. Data for the mlh1 rad18 strain (AID 175); conditions: S. cerevisiae mlh1 rad18 strain growth inhibition; at 50.0 µM; stronger effect = higher value
Procedure, shortened: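 Compound-treated yeast growth, normalised to vehicle controls. Strain bears defined DNA repair mutations.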

Measured: growth inhibition

CCOC1CN=C(Nc2cccc3ccccc23)S1 (stereo not given)
inactive: [1] -51.6% | [2] -33.3% | [3] -27.9% | [4] -2.65% | [5] -34.4% | [6] -29.8%

O=C(COc1ccc2c(=O)cc(-c3ccc(Cl)cc3)oc2c1)N1CCN(c2ccccc2)CC1
inactive: [1] 9.15% | [2] 7.05% | [3] -8.8% | [4] 29.1% | [5] 3.95% | [6] 10.9%

C1=CC(=NN=P(c2ccccc2)(c2ccccc2)c2ccccc2)C=C1
inactive: [1] 21.7% | [2] 7.9% | [3] 20.3% | [4] 19.9% | [5] 18.7% | [6] 13.5%

CC(C)(C)C1=NC(S)NC(CCC(=O)Nc2ccccc2[N+](=O)[O-])=C1 (stereo not given)
inactive: [1] 0.4% | [2] -8.85% | [3] -0.4% | [4] 14.2% | [5] 8.05% | [6] -7.4%

CCNC(=O)C1C2C=CC(C2)C1C(=O)NCC (stereo not given)
inactive: [1] 2.9% | [2] -9.6% | [3] -9.15% | [4] -46% | [5] -5.3% | [6] 0.05%

O=CNC(Cc1ccccc1)c1ccc(OCc2ccccc2)cc1 (stereo not given)
inactive: [1] 0.75% | [2] 5% | [3] 1.55% | [4] 31.1% | [5] 31.6% | [6] 16.9%

CCOC(=O)C(c1ccccc1)C(Cc1ccccc1)(c1ccccc1)c1ccccc1 (stereo not given)
inactive: [1] 10.1% | [2] 9.2% | [3] 17.3% | [4] 19.6% | [5] -4.6% | [6] 10.7%

COc1cc(Nc2nc3cc(C(F)(F)F)ccc3nc2-c2ccccc2)cc(OC)c1OC
inactive: [1] 15.4% | [2] -4.8% | [3] -26.4% | [4] -11.8% | [5] -10.4% | [6] -23.9%

N#CCCCNc1ccccc1
inactive: [1] -19.1% | [2] -15% | [3] -28.4% | [4] -4.9% | [5] -8.6% | [6] -20.6%

CC1CN(C(=O)Nc2ccc([N+](=O)[O-])cc2)CC(C)O1 (stereo not given)
inactive: [1] -16.1% | [2] -36.5% | [3] 13.7% | [4] 3.5% | [5] -3.65% | [6] 6.25%

CS(=O)(=O)OCC1C2CCC(CC2)C1COS(C)(=O)=O (stereo not given)
inactive: [1] 4.5% | [2] 17.3% | [3] 10.2% | [4] -15.8% | [5] -13.2% | [6] -11.5%

O=C(/C=C/c1ccc(O)c(O)c1)c1ccc(O)c(O)c1O
inactive: [1] 14.3% | [2] -5.15% | [3] 4.45% | [4] -57.9% | [5] 8.55% | [6] 19.5%

O=C1/C(=C/c2ccc(O)c(CN3CCCCC3)c2)CCC/C1=C\c1ccc(O)c(CN2CCCCC2)c1
inactive: [1] -0.8% | [2] 23.9% | [3] 1.75% | [4] -8% | [5] -1.9% | [6] 19.4%

O=[N+]([O-])c1ccc(COP(=O)(O)OCc2ccc([N+](=O)[O-])cc2)cc1
inactive: [1] -1.5% | [2] 10.9% | [3] 13.1% | [4] -9.55% | [5] 11.2% | [6] 15.4%

CCOC(=O)/C=C\C(=O)O.[Mn]
inactive: [1] -16.2% | [2] -21.4% | [3] -7.65% | [4] -22.9% | [5] -31% | [6] -33.5%

N#Cc1cccc(/C=C\C(=O)c2ccccc2)c1
inactive: [1] 22.9% | [2] 8.65% | [3] 5.4% | [4] 17.3% | [5] 61% | [6] 13.9%

CC(=N\NS(=O)(=O)c1ccc(C)cc1)/C(C)=N/NS(=O)(=O)c1ccc(C)cc1
inactive: [1] 25.3% | [2] -1.9% | [3] 12.8% | [4] 0.85% | [5] 0.95% | [6] -8.3%

Cc1ccccc1N=Nc1c(-c2ccccc2)nn(C(N)=S)c1-c1ccccc1
inactive: [1] 36.2% | [2] 7.2% | [3] 24.1% | [4] 4.05% | [5] 0.95% | [6] 19%

CCOC1CN(C(=O)ON)N1C(=O)ON (stereo not given)
inactive: [1] 4.8% | [2] -12.6% | [3] -10.4% | [4] -33.2% | [5] -22.4% | [6] 4.85%

O=C1CCC2CCC1C2 (stereo not given)
inactive: [1] 10.1% | [2] -16.6% | [3] -41.3% | [4] 15.8% | [5] -36.7% | [6] -28.3%
